Assay [1] deals with Glutathione peroxidase 1 (Homo sapiens) (UniProt P07203). As to the kind of experiment: Primary qHTS Assay for Inhibitors of Recombinant Selenoprotein Glutathione Peroxidase 1 (GPX1) (AID 1845191). Also: nearly all actives have a fitted effect of over 65% in size. Also: potency is read from the fitted curve at half-maximal effect. As to conditions: recombinant GPX1, GR-coupled NADPH fluorescence, 15 min; series mostly up to 48.8 µM. In a few lines: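 GR-coupled readout: NADPH consumption tracked by fluorescence, ex 340/em 450 nm, at t=0 and after 15 min at RT. Final mix 10 nM GPX1, 1 mM GSH, 0.5 mM CHP, 0.5 mM NADPH, 100 nM GR, 0.01% BSA, following 30 min enzyme–compound preincubation.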

Assay [2] addresses Phospholipid hydroperoxide glutathione peroxidase GPX4 (Homo sapiens) (UniProt P36969). Put plainly: Primary qHTS Assay for Inhibitors of Recombinant Selenoprotein Glutathione Peroxidase 4 (GPX4) (AID 1845192). Also: nearly all actives have a fitted effect of over 65% in size. As to conditions: recombinant GPX4, GR-coupled NADPH fluorescence, 15 min; series mostly up to 50 µM. In a few lines: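 Steps: GPX4 plus compound, 30 min RT; add GR/GSH/NADPH master mix; start with cumene hydroperoxide; read 340/450 nm fluorescence at 0 and 15 min. Finals were 200 nM GPX4, 1 mM GSH, 0.5 mM CHP, 0.5 mM NADPH, 100 nM GR.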
On the technique in general: qHTS replaces the single test concentration by a dilution series.

The target in assay [3] is Luciferin 4-monooxygenase (Photinus pyralis) (UniProt P08659). Put plainly: Primary firefly luciferase (FLuc) qHTS assay for identification of artifact compounds. (AID 1845220). Also: nearly all actives have a fitted effect of over 60% in size. The note with it: purified firefly luciferase, luminescence, 5 min; series mostly up to 54.1 µM. In a few lines: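 D-luciferin and ATP (10 uM each, final) in Tris acetate buffer pH 7.6 were incubated with compounds for 15 min at room temperature. The reaction was started with 10 nM Photinus pyralis luciferase and luminescence read after 5 min. Percent inhibition was fitted to a 4-parameter Hill equation.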

For assay [4], the system named is Nanoluciferase (engineered Oplophorus gracilirostris luciferase). As to the kind of experiment: Primary Nanoluciferase (NLuc) qHTS assay for identification of artifact compounds. (AID 1845222). As to conditions: NLuc-conditioned medium, Nano-Glo luminescence, 5 min; series mostly up to 54.1 µM. The method, boiled down: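 Diluted conditioned medium from NLuc-expressing S16 cells treated with compounds for 15 min at room temperature, then Nano-Glo substrate added; luminescence read after 5 min. Percent inhibition versus no-enzyme and DMSO controls fitted to 4-parameter Hill equation.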

Inconclusive results are not listed. Where a call stands in place of a potency, no number is given. Where a structure was tested more than once in an assay, its records may differ in their call. Activity calls are given as the source filed them. Calls follow the shape of the dose curve; as a rule, active = well fitted inhibition curve with a large enough effect; inconclusive = small, poorly fitted or top-dose-only effect; inactive = flat fitted curve, though single readings scatter.

Among the data in PubChem BioAssay (NCATS) are Potency, activity change, negative = inhibition and outcome values, retold here.

Chain of Phospholipid hydroperoxide glutathione peroxidase GPX4 (Homo sapiens) (P36969 whole entry, looked up): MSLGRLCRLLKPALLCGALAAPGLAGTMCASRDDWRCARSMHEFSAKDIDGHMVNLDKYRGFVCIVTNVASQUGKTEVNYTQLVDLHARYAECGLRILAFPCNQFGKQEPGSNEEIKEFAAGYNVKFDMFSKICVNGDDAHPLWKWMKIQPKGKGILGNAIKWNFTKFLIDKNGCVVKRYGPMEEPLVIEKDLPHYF
Chain of Glutathione peroxidase 1 (Homo sapiens) (P07203 whole entry, looked up): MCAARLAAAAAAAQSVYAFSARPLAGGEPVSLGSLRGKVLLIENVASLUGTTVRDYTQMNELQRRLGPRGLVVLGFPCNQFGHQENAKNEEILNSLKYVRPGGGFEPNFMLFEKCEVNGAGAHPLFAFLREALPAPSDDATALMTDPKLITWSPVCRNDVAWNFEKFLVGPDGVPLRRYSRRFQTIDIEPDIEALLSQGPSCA

On to `C[C@@H](NCCCc1cccc(C(F)(F)F)c1)c1cccc2ccccc12`, for which the Potency result in assay [1] and in assay [2] was “inactive” throughout.

Regarding `COc1ncnc(NS(=O)(=O)c2ccc(N)cc2)c1OC`, the Potency result in assay [1] and in assay [2] was “inactive” each time.

For the compound `CO[C@@H]1[C@@H](OC(N)=O)[C@@H](O)[C@H](Oc2ccc3c(O)c(NC(=O)c4ccc(O)c(CC=C(C)C)c4)c(=O)oc3c2C)OC1(C)C`, the Potency result in assay [1] and in assay [2] was “inactive” throughout.

On to `NC(=O)c1cccnc1`, for which the Potency result in assay [1] and in assay [2] was “inactive” each time.

On to `COc1cccc(N(C)C(=S)Oc2ccc3c(c2)CCCC3)n1`, for which the Potency entry in assay [1] and in assay [2] was “inactive” in each case.

`Cc1cc(NS(=O)(=O)c2ccc(N)cc2)no1`: the Potency entry in assay [1] and in assay [2] was “inactive” throughout.

In the case of `CC(C)(Sc1cc(C(C)(C)C)c(O)c(C(C)(C)C)c1)Sc1cc(C(C)(C)C)c(O)c(C(C)(C)C)c1`, the Potency result in assay [1] and in assay [2] was “inactive” throughout.

With `O=S(=O)(c1cccc2cnccc12)N1CCCNCC1`, the Potency entry in assay [1] and in assay [2] was “inactive” each time.

As to `CC(C)(C)C(=O)OCOP(=O)(COCCn1cnc2c(N)ncnc21)OCOC(=O)C(C)(C)C`, the Potency result in assay [1] and in assay [2] was “inactive” in each case.

On to `Cc1cccc(N(C)C(=S)Oc2ccc3ccccc3c2)c1`, for which the Potency result in assay [1] and in assay [2] was “inactive” each time.

Take `Nc1nc(N)nc(-c2cc(Cl)ccc2Cl)n1`: the Potency result in assay [1] and in assay [2] was “inactive” each time.

`O=C(O)c1ccc(-n2nc(-c3ccccc3O)nc2-c2ccccc2O)cc1`: the Potency result in assay [1] and in assay [2] was “inactive” throughout.

As to `CNC1CCCN(c2c(F)cc3c(=O)c(C(=O)O)cn(C4CC4)c3c2OC)C1` (stereo unspecified), the Potency entry in assay [1] and in assay [2] was “inactive” in each case.

For `O=c1cc(O)c(Cl)c[nH]1`, the Potency result in assay [1] and in assay [2] was “inactive” each time.

Take `CCOC(=O)[C@H](CCc1ccccc1)N[C@H]1CS[C@H](c2cccs2)CN(CC(=O)O)C1=O`: the Potency entry in assay [1] and in assay [2] was “inactive” in each case.

Consider `CN1CCN(c2c(F)cc3c(=O)c(C(=O)O)cn4c3c2OCN4C)CC1`, for which the Potency entry in assay [1] and in assay [2] was “inactive” each time.

For `CC(=O)CC(c1ccccc1)c1c(O)c2ccccc2oc1=O` (stereo unspecified), the Potency entry in assay [1] and in assay [2] was “inactive” in each case.

Take `CCc1cc(C(N)=S)ccn1`: the Potency entry in assay [1] and in assay [2] was “inactive” throughout.

In the case of `CCCc1cc(C(N)=S)ccn1`, the Potency result in assay [1] and in assay [2] was “inactive” in each case.

Take `CCCCCCNC(=O)n1cc(F)c(=O)[nH]c1=O`: the Potency entry in assay [1] and in assay [2] was “inactive” in each case.

As to `O=NN(CCCl)C(=O)NC1CCCCC1`, the Potency result in assay [1] and in assay [2] was “inactive” each time.

Turning to `CC(=O)Oc1ccccc1C(=O)Nc1ncc([N+](=O)[O-])s1`, the Potency entry in assay [1] and in assay [2] was “inactive” throughout.

For `CC(C)(C)NC(=O)[C@H]1CC[C@H]2[C@@H]3CC[C@H]4NC(=O)C=C[C@]4(C)[C@H]3CC[C@]12C`, the Potency entry in assay [1] and in assay [2] was “inactive” in each case.

Consider `COc1ccc(-c2ccc3cc(C(=O)O)ccc3c2)cc1C12CC3CC(CC(C3)C1)C2`, for which the Potency entry in assay [1] and in assay [2] was “inactive” in each case.

`C[C@@H](CN1CC(=O)NC(=O)C1)N1CC(=O)NC(=O)C1`: the Potency result in assay [1] and in assay [2] was “inactive” each time.

In the case of `CC(C)OC(=O)C(C(=O)OC(C)C)=C1SC=CS1`, the Potency entry in assay [1] and in assay [2] was “inactive” each time.

For `CC(C)OC(=O)OCOP(=O)(CO[C@H](C)Cn1cnc2c(N)ncnc21)OCOC(=O)OC(C)C`, the Potency result in assay [1] and in assay [2] was “inactive” in each case.

As for `CCOC(=O)[C@H](CCc1ccccc1)N[C@H]1CCc2ccccc2N(CC(=O)O)C1=O`, the Potency result in assay [1] and in assay [2] was “inactive” in each case.

As to `NC(N)=NC(N)=NCCc1ccccc1`, the Potency result in assay [1] and in assay [2] was “inactive” in each case.

With `CC(C)Cn1cnc2c(N)nc3ccccc3c21`, the Potency entry in assay [1] and in assay [2] was “inactive” in each case.

As to `COCCCOc1cc(C[C@@H](C[C@H](N)[C@@H](O)C[C@H](C(=O)NCC(C)(C)C(N)=O)C(C)C)C(C)C)ccc1OC`, the Potency result in assay [1] and in assay [2] was “inactive” in each case.

Consider `O=C(O)c1cc(=O)[nH]c(=O)[nH]1`, for which the Potency result in assay [1] and in assay [2] was “inactive” in each case.

On to `CC(=O)[C@H]1CC[C@H]2[C@@H]3CC=C4C[C@@H](O)CC[C@]4(C)[C@H]3CC[C@]12C`, for which the Potency result in assay [1] and in assay [2] was “inactive” each time.

Regarding `N[C@@H](Cc1ccc(O)c(O)c1)C(=O)O`, the Potency result in assay [1] and in assay [2] was “inactive” throughout.

Consider `COC(=O)Nc1nc2ccc(C(=O)c3ccccc3)cc2[nH]1`, for which the Potency result in assay [1] and in assay [2] was “inactive” each time.

Turning to `CC(N)C12CC3CC(CC(C3)C1)C2` (stereo unspecified), the Potency in assay [1] is 6.4 µM (active) and inactive. Moreover, in assay [2], the Potency result is “inactive”.

Consider `CCN(C)C(=O)Oc1cccc([C@H](C)N(C)C)c1`, for which the Potency result in assay [1] and in assay [2] was “inactive” each time.

On to `N[C@@H](C(=O)N[C@@H]1C(=O)N2C(C(=O)O)=C(Cl)CS[C@H]12)c1ccccc1`, for which the activity change, negative = inhibition in assay [2] was 3.64% [at 9.73 µM] (inactive).

Take `COc1cnc(NS(=O)(=O)c2ccc(N)cc2)nc1`: the Potency entry in assay [1] and in assay [2] was “inactive” each time.

Turning to `CN(C)c1ccc(C(=C2C=CC(=[N+](C)C)C=C2)c2ccc(N(C)C)cc2)cc1`, the Potency result in assay [1] and in assay [2] was “inactive” in each case.

As to `CN(C)CCc1c[nH]c2ccc(C[C@H]3COC(=O)N3)cc12`, the Potency entry in assay [1] and in assay [2] was “inactive” each time. Also, the compound was called inactive in assay [3] and in assay [4].

As to `CC1=CC(=O)c2ccccc2C1=O`, the Potency entry in assay [2] is “inactive”.

On to `CCCCOc1ccc(CC(=O)NO)cc1`, for which the Potency entry in assay [1] and in assay [2] was “inactive” in each case.
